Assay outcomes (PubChem)
Many of the other results were omitted from the sample, so hits are more common in it than they were.
FECH inh – inhibitors of human ferrochelatase; P22830; purified FECH, Ni-mesoporphyrin absorbance 550 nm; calls only at 10 µM (by protocol); hit rate 3.3% among 20,000; AID 1671448;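 active = enzyme reaction rate more than 3 SD below the solvent-only control wells on the same plate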;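 also: lower slope than DMSO wells means FECH inhibition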
Target sequence (P22830 whole entry, looked up): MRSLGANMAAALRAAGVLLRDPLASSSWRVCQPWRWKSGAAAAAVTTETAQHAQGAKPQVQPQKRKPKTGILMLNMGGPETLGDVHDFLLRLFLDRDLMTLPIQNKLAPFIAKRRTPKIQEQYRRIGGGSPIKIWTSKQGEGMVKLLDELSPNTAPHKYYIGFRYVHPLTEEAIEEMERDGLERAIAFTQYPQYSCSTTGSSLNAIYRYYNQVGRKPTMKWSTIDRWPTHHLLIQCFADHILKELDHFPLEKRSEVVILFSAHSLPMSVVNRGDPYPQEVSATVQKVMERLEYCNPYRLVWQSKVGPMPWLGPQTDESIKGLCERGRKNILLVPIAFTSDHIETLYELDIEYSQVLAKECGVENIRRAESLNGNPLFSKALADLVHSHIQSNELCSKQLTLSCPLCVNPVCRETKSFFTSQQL
Starred values were filed as active, the others as inactive; i = inactive; + = active, no number.

SMILES	FECH inh
CCc1cc(Sc2ccc(NC(=O)Nc3ccc(F)c(Cl)c3)cc2)n2ncnc2n1	i
CCCc1c(C)nc2ncnn2c1Sc1ccc(NC(=O)c2cc(OC)cc(OC)c2)cc1	+
Cc1nnc(NC(=O)NCCC2CCCCCC2)s1	i
Cc1ccc(C(=O)Nc2nc3n(n2)C(c2ccccc2Cl)C=C(c2ccc(C)cc2)N3)cc1 (configuration not stated)	i
COc1cccc(NC(=O)CN2CCCN(Cc3cccc(F)c3)S2(=O)=O)c1	i
Cc1ccccc1N1CCN(Cc2cnc(N3CCOCC3)nc2)C(C)C1 (configuration not stated)	i
Cc1ccc(Cn2cnc(-c3ccccc3)c2-c2nccn2C)c(F)c1F	i
CCCc1c(C)nc2ncnn2c1Sc1ccc(NC(=O)c2ccc(F)cc2)cc1	i
Cc1cccc(OCC(=O)Nc2cc(C)nn2-c2ncnc3c2cnn3-c2cccc(C)c2C)c1	i
O=C1CN(Cc2ccccc2Cl)S(=O)(=O)c2ccccc2N1Cc1ccc(Cl)cc1	i
Cc1ccc(NC(=O)CN2CCCN(Cc3cccc(F)c3)S2(=O)=O)cc1C	i
O=C(NCCS(=O)(=O)N1CCCC1)c1ccccc1C1CCNC1 (configuration not stated)	i
OC(c1ccccc1)c1nncn1-c1cccc(F)c1 (configuration not stated)	i
CC(C)NC(=O)[C@@H]1C[C@H](N)CN1C(=O)CC1=C(c2ccccc2)CCC1=O	i
CCn1c(-c2cc(C3CC3)[nH]n2)n[nH]c1=O	+
COc1ccc(Oc2ccc(C(=O)NCCc3cnc[nH]3)cc2)cc1	+
O=C(CN1c2ccc(Br)cc2-c2ccccc2S1(=O)=O)N1CCc2ccccc2C1	i
Cc1ccc(C)c(OCCN(C)C(=O)c2cc3ncc(CCO)cn3n2)c1	+
O=C(Nc1nc2n(n1)C(c1c(F)cccc1Cl)C=C(c1ccc(Cl)cc1)N2)c1cccnc1 (configuration not stated)	+
CC(C)(O)C#Cc1ccc(C(=O)NCc2cn[nH]c2-c2cccs2)cc1	i
COc1ccc(CNC(=O)CN2CCCN(Cc3cccc(Cl)c3)S2(=O)=O)cc1	i
C=CCn1ccnc1-c1ccccc1OCC	i
NS(=O)(=O)c1ccc(NC(=O)c2csnn2)cc1	i
COc1ccc(CN2CCN(C(=O)c3nc4ccccc4n(C)c3=O)CC2)c(OC)c1OC	+
Cc1ccc2[nH]c3c(=O)n(CCC(=O)NCCc4ccc(S(N)(=O)=O)cc4)cnc3c2c1	i
SMILES	FECH inh
COc1ccc(N2C(=O)CCS2(=O)=O)cc1S(=O)(=O)Nc1ccc(N(C)C)cc1	i
COc1ccc(N2CCN(C(=O)c3nc4ccccc4n(C)c3=O)CC2)cc1	i
CC(C)C[C@@H](N)C(=O)NCc1ccc2nsnc2c1	i
Cc1cccc(NC(=O)CN2CCN(Cc3ccccc3F)S2(=O)=O)c1	i
COc1ccc(CNc2nc3nc(CNc4ccccc4C)cc(=O)n3[nH]2)cc1	i
CN(C)S(=O)(=O)N1CCC(c2nnnn2-c2ccccc2)CC1	i
CCOc1ccc(OCC)c(S(=O)(=O)N2CCN(c3nc(C)cc(N4CCCCC4)n3)CC2)c1	i
Cc1ccc(NC(=O)CN2CCCN(Cc3ccccc3)S2(=O)=O)cc1	i
CC(CCc1ccccc1)NC(=O)C1CCN(c2ncnc3c2nc2n3CCCCC2)CC1 (configuration not stated)	i
COc1ccc(OCc2nc(C(=O)N3CCNCC3c3ccccc3)co2)cc1 (configuration not stated)	i
CCC(C)N(Cc1ccncc1)C(=O)c1nn(C)c2ccccc12 (configuration not stated)	i
COc1cccc(NC(=O)CN2CCN(Cc3ccc(C)cc3)S2(=O)=O)c1	+
CC(c1ccncc1)N(C)Cc1ccc(-n2cccn2)cc1 (configuration not stated)	i
CCc1ccccc1NCc1cc(=O)n2[nH]c(NCc3ccc(F)cc3)nc2n1	i
Cc1ccoc1C(=O)N1CCC2(CC1)CC(C(=O)O)N(C)C2 (configuration not stated)	i
Cc1cc(C(=O)N2CCC(c3cc(Cc4ccccc4)[nH]n3)CC2)cc(=O)[nH]1	i
COc1ccccc1-n1cc(C(=O)NCCc2cnc[nH]2)cn1	i
CN(C(=O)c1cccs1)c1ccccc1-c1n[nH]c(Cc2ccccc2)n1	i
CCc1c(C)nc2ncnn2c1Sc1ccc(NC(=O)c2ccccc2C)cc1	+
CCCN(CCC)c1ncc(NS(=O)(=O)c2ccc(F)c(F)c2)cc1C(=O)O	i
COc1ccc(C(=O)N2CCN(Cc3ccc(-c4ccn[nH]4)o3)CC2)cc1	i
O=C(c1cn[nH]n1)N1CCc2c([nH]c3ccccc23)C1	i
CC(=O)N[C@H]1C[C@@H](c2ccccc2-c2ccccc2)O[C@@H](C(C)C)C1	i
Cc1nc(CNC(=O)c2onc3ccccc23)nc2c1CCCC2	i
Cc1c(C(=O)NC2CC(=O)N(CCc3ccccc3)C2)n(C)c2c(C)cccc12 (configuration not stated)	i
SMILES	FECH inh
CCCc1cc(Sc2ccc(NC(=O)Nc3ccc(OC)c(OC)c3)cc2)n2ncnc2n1	i
CCN1C(SCC(=O)Nc2ccc3c(c2)OCCO3)=NS(=O)(=O)c2ccccc21	i
O=C(O)c1cccc(CC2CCN(C(=O)Cc3ccccc3)C2)c1 (configuration not stated)	i
CC(C)NCc1cc(=O)n2[nH]c(NCc3ccccc3)nc2n1	i
O=C1C[C@H]2CC[C@@H](CN1)N2C(=O)C1c2ccccc2-c2ccccc21	i
Cn1c(=O)c(C(=O)N2CCN(c3ncccn3)CC2)nc2ccccc21	i
COc1ccccc1CNC(=O)c1nc[nH]c1C(=O)NCc1ccccc1OC	+
Cc1ccc(NC(=O)CN2CCN(Cc3ccccc3C)S2(=O)=O)cc1	i
CC(C)Cc1cc(C(=O)NC[C@@H]2CCNC[C@H]2O)n(C)n1	i
COc1ccc(Cl)c(CN2CCN(c3ncc(F)cn3)CC2)c1F	i
CCN1C(=O)C2(c3ccccc31)C(C(=O)Nc1cc(C)cc(C)c1)CC1CSCN12 (configuration not stated)	i
CCc1nc2nc3c(c(=O)n2[nH]1)CCC3	i
O=C(CN1CCN(Cc2ccc(F)cc2Cl)S1(=O)=O)NCc1ccccc1	+
COc1ccc(-c2cc3n(n2)CCC(=O)N3Cc2ccc(C(=O)NCCC3=CCCCC3)cc2)cc1	i
COc1ccccc1CNC(=O)c1nc[nH]c1C(=O)NCc1ccccc1	+
CC(Cn1cncn1)NCc1nc2cc(C(C)(C)C)ccc2o1 (configuration not stated)	i
CCc1cc(Nc2ccc(F)cc2Cl)n2ncnc2n1	i
Cc1ccc(NCc2cc(=O)n3[nH]c(-c4ccccc4C)nc3n2)cc1	+
O=C(NCc1ccccc1Cl)c1nc(N2CCCC2)c2oc3ccccc3c2n1	i
CCOC(=O)c1ccc(Nc2c(-c3ccc4c(c3)CCCC4)c(=O)c2=O)cc1	i
Cc1cc(-c2cc(F)cc3c2OC(CN)C3)c2ccccc2n1 (configuration not stated)	i
CCN1CCN(C(=O)CN2c3ccc(Br)cc3-c3ccccc3S2(=O)=O)CC1	i
Cc1ccc(CN2CCCN(CC(=O)Nc3c(C)cc(C)cc3C)S2(=O)=O)cc1	+
O=C(CN1CCN(Cc2ccccc2Cl)S1(=O)=O)Nc1ccc(Cl)cc1	i
COc1cc(CN2CCN(Cc3cccc(C)c3)C(=O)C2)cc(Cl)c1O	i
O=C(Nc1ccccc1C(=O)N1CCCCCC1)c1ccc[nH]c1=O	i
COc1nc(OC)nc(N2CCC3(CC2)CN(C)CCN3C)n1	i
Cc1nc2nc(C)c(NC(=O)Nc3ccc(C)c(F)c3)c(=O)n2[nH]1	i
COc1ccccc1-n1nc(C(C)C)nc1Cc1cc(C)no1	i
CC(C)(O)C#Cc1ccc(C(=O)NCc2n[nH]c3c2CCCCC3)o1	i
